From the supplement of paper PMC6897291
Structures can show the parent of a compound that is named as a salt.

These molecules were tested on U-2932 (assay: growth inhibition by drug alone (1 - RLU/untreated control) (fraction); higher = stronger inhibition). Conditions: 10 nM; time (day): 4; 177Lu-lilotomab satetraxetan 0 ug/ml.
Summary of the method: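 RIVA or U-2932 cells were left untreated or pretreated for 18 h with a radiolabelled anti-CD37 antibody conjugate (~600 MBq/mg) at 0.5 µg/ml for RIVA or 1 µg/ml for U-2932. The cells were then washed and seeded at 3,000 cells/well on plates pre-printed with the Selleck Cambridge Cancer Compound library, dosed at 10/100 nM for RIVA and 10/1,000 nM for U-2932. From day 3, RealTime-Glo luminescence was read daily after 1 h at 37°C. Growth inhibition was taken as one minus RLU over the mean of the untreated no-drug wells, of which there were 48 per plate.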

Row | SMILES | growth inhibition by drug alone
1 | COc1ccc(S(=O)(=O)Nc2cccnc2Nc2ccc(O)cc2)cc1 | -0.0101
2 | C[C@]12CCC(=O)C=C1CC[C@@H]1[C@@H]2[C@@H](O)C[C@@]2(C)[C@H]1CC[C@]2(O)C(=O)CO [Hydrocortisone (Cortisol)] | 0.0854
3 | COc1cc(OC2CCN(C)CC2)ccc1Nc1ncc2c(n1)n(C1CCCC1)c(=O)n2C | -0.0489
4 | Nc1nc(F)nc2c1ncn2[C@@H]1O[C@H](CO)[C@@H](O)[C@@H]1O [Fludarabine (Fludara)] | 0.031
5 | Nc1nc(Nc2ccc(S(N)(=O)=O)cc2)nn1C(=O)c1c(F)cccc1F | 0.0712
6 | Nc1ncn([C@@H]2O[C@H](CO)[C@@H](O)[C@H]2O)c(=O)n1 [Azacitidine (Vidaza)] | -0.0929
7 | COc1cc2nccc(Oc3ccc(NC(=O)NC4CC4)c(Cl)c3)c2cc1C(N)=O [E7080 (Lenvatinib)] | -0.0782
8 | Nc1ccn([C@@H]2O[C@H](CO)[C@@H](O)[C@@H]2O)c(=O)n1 [Cytarabine] | 0.0194
9 | Nc1cccc2c1C(=O)N(C1CCC(=O)NC1=O)C2=O (stereo not drawn) [Pomalidomide] | 0.0144
10 | CN(C)c1nc(N(C)C)nc(N(C)C)n1 [Altretamine (Hexalen)] | -0.0905
11 | Cc1[nH]c(/C=C2\C(=O)Nc3ccc(S(=O)(=O)N(C)c4cccc(Cl)c4)cc32)c(C)c1C(=O)N1CCN(C)CC1 | 0.00253
12 | O=C(O[C@@H]1Cc2c(O)cc(O)cc2O[C@@H]1c1cc(O)c(O)c(O)c1)c1cc(O)c(O)c(O)c1 [(-)-Epigallocatechin gallate] | -0.0176
13 | CCc1c2c(nc3ccc(OC(=O)N4CCC(N5CCCCC5)CC4)cc13)-c1cc3c(c(=O)n1C2)COC(=O)[C@]3(O)CC [Irinotecan HCl Trihydrate (Campto)] | -0.0323
14 | S=C(NCc1ccc2c(c1)OCO2)N1CCN(c2ncnc3c2oc2ccccc23)CC1 [Amuvatinib (MP-470)] | 0.0926
15 | COc1ccc2c3n(c(=NC(=O)c4cccnc4)nc2c1OC)CCN3 | 0.0853
16 | C#Cc1cccc(Nc2ncnc3cc(OCCOC)c(OCCOC)cc23)c1 [Erlotinib HCl] | 0.251
17 | Cc1ccc(-c2cc(C(F)(F)F)nn2-c2ccc(S(N)(=O)=O)cc2)cc1 [Celecoxib] | -0.0572
18 | N#CC[C@H](C1CCCC1)n1cc(-c2ncnc3[nH]ccc23)cn1 | 0.0281
19 | CCc1cncnc1N1CCN(Cc2nc3ccc(C(F)(F)F)cc3[nH]2)CC1 | 0.0884

Row | SMILES | growth inhibition by drug alone
20 | CCN(CC)C(=S)SSC(=S)N(CC)CC [Disulfiram (Antabuse)] | 0.0424
21 | CC(C)[C@H](C(=O)Nc1ccc(C(=O)NO)cc1)c1ccccc1 | 0.00418
22 | CC(=O)O[C@]1(C(C)=O)CC[C@H]2[C@@H]3C=C(C)C4=CC(=O)CC[C@]4(C)[C@H]3CC[C@@]21C [Megestrol Acetate] | 0.0962
23 | COc1cc2ncnc(Nc3cccc(Br)c3)c2cc1OC | 0.0294
24 | N#Cc1ccc(C(c2ccc(C#N)cc2)n2cncn2)cc1 [Letrozole] | -0.0615
25 | CC(=O)c1c(C)c2cnc(Nc3ccc(N4CCNCC4)cn3)nc2n(C2CCCC2)c1=O | 0.0389
26 | COc1cccc2c1C(=O)c1c(O)c3c(c(O)c1C2=O)C[C@@](O)(C(=O)CO)C[C@@H]3O[C@H]1C[C@H](N)[C@H](O)[C@H](C)O1 [Doxorubicin (Adriamycin)] | 0.293
27 | CC(C)(C)c1[nH]cnc1/C=c1\[nH]c(=O)/c(=C/c2ccccc2)[nH]c1=O [NPI-2358 (Plinabulin)] | 0.0848
28 | COc1cc(Nc2ncc3c(n2)-c2ccc(Cl)cc2C(c2c(F)cccc2OC)=NC3)ccc1C(=O)O [MLN8237 (Alisertib)] | -0.00518
29 | O=c1[nH]cc(F)c(=O)[nH]1 [Adrucil (Fluorouracil)] | 0.0194
30 | CC(C)c1ccc(Cn2ccc3c4c(N)nc(NC5CC5)nc4ccc32)cc1 | 0.138
31 | CC/C(=C(\c1ccccc1)c1ccc(OCCN(C)C)cc1)c1ccccc1 [Tamoxifen Citrate (Nolvadex)] | 0.0582
32 | Cn1cc(C2=C(c3ccc(Cl)cc3Cl)C(=O)NC2=O)c2ccccc21 | 0.00823
33 | c1ccc(-c2nn3c(c2-c2ccnc4cc(OCCN5CCOCC5)ccc24)CCC3)nc1 | 0.0254
34 | O=C(NCCS(=O)(=O)c1ccc(C(F)(F)F)cn1)c1ccc(Cl)cc1 | -0.0169
35 | Cc1ccc(S(=O)(=O)C=CC#N)cc1 | 0.0923
36 | CCC1=C[C@@H]2CN(C1)Cc1c([nH]c3ccccc13)[C@@](C(=O)OC)(c1cc3c(cc1OC)N(C)[C@H]1[C@@](O)(C(=O)OC)[C@H](OC(C)=O)[C@]4(CC)C=CCN5CC[C@]31[C@@H]54)C2 [Vinorelbine (Navelbine)] | 0.587
37 | Cc1cc(Nc2cc(N3CCN(C)CC3)nc(/C=C/c3ccccc3)n2)n[nH]1 | -0.0558
38 | CN(N=O)C(=O)N[C@@H](C=O)[C@@H](O)[C@H](O)[C@H](O)CO [Streptozotocin (Zanosar)] | -0.049
